Experimental data reported in PubChem BioAssay (NCI).
This is part of a sample that, as a whole, favours compounds with a hit. Of some 79,000 tested, about 15% had one in any assay. The source made the active and inactive calls. Rule as the data show it: active = growth inhibition above about 70%; inactive = the rest.

What was measured:
[1] = NCI Yeast Anticancer Drug Screen. Data for the rad52 strain (AID 147);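 also: 0% = growth of vehicle-treated control cultures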; settings: S. cerevisiae rad52 mutant growth inhibition, stronger effect = higher value
Procedure, shortened: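 Here a repair-compromised yeast strain receives each compound; its growth is then quantified and normalised to vehicle-only controls.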

[2] = NCI Yeast Anticancer Drug Screen. Data for the wt1 strain (AID 149);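 also: 0% = growth of vehicle-treated wt1 cultures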; settings: S. cerevisiae wt1 strain (SPY 50644) growth inhibition, stronger effect = higher value
Procedure, shortened: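 Vehicle-normalised growth inhibition; strain wt1; compound exposure.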

[3] = NCI Yeast Anticancer Drug Screen. Data for the rad50EPP+ strain (AID 151);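 also: 0% = growth of vehicle-treated control cultures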; settings: S. cerevisiae rad50 mutant strain, stronger effect = higher value
Procedure, shortened: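 Read-out is yeast growth inhibition relative to vehicle; cells used were the rad50EPP+ strain.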

[4] = NCI Yeast Anticancer Drug Screen. Data for the rad50 strain (AID 155);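 also: 0% = growth of vehicle-only cultures of the same strain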; settings: S. cerevisiae rad50 strain growth inhibition, stronger effect = higher value
Procedure, shortened: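 A DNA repair-deficient yeast mutant serves as the test organism; compound-induced growth inhibition is calculated against vehicle-treated cells.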

[5] = NCI Yeast Anticancer Drug Screen. Data for the mec2-1 strain (AID 157); settings: S. cerevisiae mec2-1 strain, stronger effect = higher value
Procedure, shortened: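 Using mec2-1 yeast: add compound, measure growth, express inhibition versus vehicle-treated cultures.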

[6] = NCI Yeast Anticancer Drug Screen. Data for the rad14 strain (AID 159);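 also: 0% = growth of vehicle-treated control cultures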; settings: S. cerevisiae rad14 strain growth inhibition, stronger effect = higher value
Procedure, shortened: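 Vehicle-treated cultures served as the baseline for growth inhibition of a DNA repair-mutant yeast strain exposed to each compound.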

[7] = NCI Yeast Anticancer Drug Screen. Data for the sgs1 mgt1 strain (AID 161);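 also: 0% = growth of cultures given vehicle only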; settings: S. cerevisiae sgs1 mgt1 strain, stronger effect = higher value
Procedure, shortened: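 Growth of a repair-deficient yeast mutant was monitored after compound treatment and expressed as inhibition relative to vehicle-treated cultures.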

[8] = NCI Yeast Anticancer Drug Screen. Data for the CLN2oe strain (AID 163);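 also: 0% = growth of vehicle-only control cultures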; settings: S. cerevisiae CLN2oe strain, stronger effect = higher value
Procedure, shortened: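 Whole-cell yeast growth assay. A strain engineered for altered cell-cycle control received compound, and inhibition relative to vehicle-treated cultures was recorded.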

[9] = NCI Yeast Anticancer Drug Screen. Data for the cln2 rad14 strain (AID 165);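 also: 0% = growth equal to vehicle treated cultures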; settings: S. cerevisiae cln2 rad14 strain, stronger effect = higher value
Procedure, shortened: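 Yeast strain cln2 rad14, bearing defects in cell cycle control and DNA repair, serves as the test system; values reflect growth inhibition compared with vehicle.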

[10] = NCI Yeast Anticancer Drug Screen. Data for the bub3 strain (AID 167); settings: S. cerevisiae bub3 mutant strain, stronger effect = higher value
Procedure, shortened: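 Inhibition values come from growth of compound-treated mutant yeast normalised to vehicle-treated controls.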

[11] = NCI Yeast Anticancer Drug Screen. Data for the wt2 strain (AID 169);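 also: 0% = growth of vehicle-treated yeast cultures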; settings: S. cerevisiae wt2 strain growth inhibition, stronger effect = higher value
Procedure, shortened: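 Treated yeast vs. vehicle-treated yeast: growth inhibition determined.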

[12] = NCI Yeast Anticancer Drug Screen. Data for the mlh1 strain (AID 171);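 also: 0% = growth of vehicle-treated control cultures of the same strain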; settings: S. cerevisiae mlh1 strain growth inhibition, stronger effect = higher value
Procedure, shortened: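 A yeast strain with a defined genetic lesion serves as the test organism. Cultures receive compound or vehicle, and growth is measured.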

[13] = NCI Yeast Anticancer Drug Screen. Data for the sgs1 strain (AID 173);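 also: 0% = growth of vehicle-only control cultures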; settings: S. cerevisiae sgs1 mutant, stronger effect = higher value
Procedure, shortened: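 A genetically defined yeast mutant is incubated with the test compound, and its growth is compared to that of the same strain given vehicle.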

[14] = NCI Yeast Anticancer Drug Screen. Data for the rad18 strain (AID 177); settings: S. cerevisiae rad18 mutant growth inhibition, stronger effect = higher value
Procedure, shortened: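 Measured value is growth inhibition of a yeast strain bearing a DNA repair alteration, referenced to vehicle-treated cells.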

[15] = at 5.0 µM (retest, dose inferred, filed as 0.5)
[16] = at 50.0 µM (retest, dose inferred, filed as 5.0)

Measured: growth inhibition

Cc1ccc(N=Nc2ccc(O)c(C)c2)cc1
inactive: [1]; at 1.2 µM 6% | [1]; at 3.7 µM 10% | [2]; at 1.2 µM 5% | [2]; at 3.7 µM -2% | [3]; at 1.2 µM 20% | [3]; at 3.7 µM 39% | [3]; at 11.0 µM 53% | [4]; at 1.2 µM 9% | [4]; at 3.7 µM 18% | [4]; [15] 38% | [4]; [16] 56% | [5]; at 1.2 µM 10% | [5]; at 3.7 µM 11% | [5]; [15] 52% | [5]; [16] 66% | [6]; at 1.2 µM 4% | [6]; at 3.7 µM -7% | [6]; at 11.0 µM 68% | [7]; [15] -16% | [8]; at 1.2 µM -2% | [8]; at 3.7 µM -18% | [9]; [15] 32% | [10]; at 1.2 µM -6% | [10]; at 3.7 µM -7% | [10]; [15] 2% | [11]; at 1.2 µM 5% | [11]; at 3.7 µM 14% | [12]; at 1.2 µM 19% | [12]; at 3.7 µM 10% | [13]; at 1.2 µM 28% | [13]; at 3.7 µM 26% | [14]; at 1.2 µM 27% | [14]; at 3.7 µM 27%
active: [1]; at 11.0 µM 88% | [1]; at 33.0 µM 98% | [1]; at 100.0 µM 87% | [2]; at 11.0 µM 92% | [2]; at 33.0 µM 98% | [2]; at 100.0 µM 85% | [3]; at 33.0 µM 96% | [3]; at 100.0 µM 82% | [4]; at 11.0 µM 95% | [4]; at 33.0 µM 98% | [4]; at 50.0 µM 91.2% | [4]; at 100.0 µM 94% | [5]; at 11.0 µM 80% | [5]; at 33.0 µM 97% | [5]; at 50.0 µM 92.5% | [5]; at 100.0 µM 79% | [6]; at 33.0 µM 96% | [6]; at 100.0 µM 89% | [7]; [16] 91% | [7]; at 50.0 µM 92.5% | [8]; at 11.0 µM 97% | [8]; at 33.0 µM 97% | [8]; at 100.0 µM 78% | [9]; [16] 94% | [9]; at 50.0 µM 92.2% | [10]; at 11.0 µM 95% | [10]; at 33.0 µM 97% | [10]; [16] 95% | [10]; at 50.0 µM 91.3% | [10]; at 100.0 µM 84% | [11]; at 11.0 µM 91% | [11]; at 33.0 µM 98% | [11]; at 100.0 µM 79% | [12]; at 11.0 µM 91% | [12]; at 33.0 µM 97% | [12]; at 100.0 µM 80% | [13]; at 11.0 µM 90% | [13]; at 33.0 µM 98% | [13]; at 100.0 µM 85% | [14]; at 11.0 µM 89% | [14]; at 33.0 µM 98% | [14]; at 100.0 µM 91%

On1cnc(=S)c2[nH]cnc21
inactive: [1]; at 1.2 µM -28% | [1]; at 3.7 µM -27% | [1]; at 11.0 µM -29% | [1]; at 33.0 µM -26% | [1]; at 100.0 µM -35% | [2]; at 1.2 µM -31% | [2]; at 3.7 µM -33% | [2]; at 11.0 µM -30% | [2]; at 33.0 µM -39% | [2]; at 100.0 µM -42% | [3]; at 1.2 µM -23% | [3]; at 3.7 µM -39% | [3]; at 11.0 µM -11% | [3]; at 33.0 µM -37% | [3]; at 100.0 µM -41% | [4]; at 1.2 µM -63% | [4]; at 3.7 µM -33% | [4]; [15] 24% | [4]; at 11.0 µM -65% | [4]; at 33.0 µM -62% | [4]; at 50.0 µM -7.05% | [4]; at 100.0 µM -55% | [5]; at 1.2 µM 31% | [5]; at 3.7 µM 9% | [5]; [15] 15% | [5]; at 11.0 µM 11% | [5]; at 33.0 µM -2% | [5]; at 50.0 µM 1.85% | [5]; at 100.0 µM -1% | [6]; at 1.2 µM -32% | [6]; at 3.7 µM -26% | [6]; at 11.0 µM -34% | [6]; at 33.0 µM -28% | [6]; at 100.0 µM -14% | [7]; [15] 36% | [7]; at 50.0 µM 9.3% | [8]; at 1.2 µM 23% | [8]; at 3.7 µM 9% | [8]; at 11.0 µM -10% | [8]; at 33.0 µM 19% | [8]; at 100.0 µM 11% | [9]; [15] 13% | [9]; at 50.0 µM 1.85% | [10]; at 1.2 µM -29% | [10]; at 3.7 µM -6% | [10]; [15] 17% | [10]; at 11.0 µM -17% | [10]; at 33.0 µM -3% | [10]; at 50.0 µM -6.65% | [10]; at 100.0 µM -8% | [11]; at 1.2 µM 2% | [11]; at 3.7 µM -6% | [11]; at 11.0 µM -11% | [11]; at 33.0 µM -4% | [11]; at 100.0 µM -19% | [12]; at 1.2 µM -6% | [12]; at 3.7 µM -14% | [12]; at 11.0 µM -28% | [12]; at 33.0 µM -29% | [12]; at 100.0 µM -37% | [13]; at 1.2 µM -22% | [13]; at 3.7 µM -26% | [13]; at 11.0 µM -16% | [13]; at 33.0 µM -44% | [13]; at 100.0 µM -32% | [14]; at 1.2 µM -40% | [14]; at 3.7 µM -33% | [14]; at 11.0 µM -55% | [14]; at 33.0 µM -61% | [14]; at 100.0 µM -67%
active: [4]; [16] 74% | [5]; [16] 99% | [7]; [16] 100% | [9]; [16] 97% | [10]; [16] 99%
